D3 antag – antagonists of human D3 dopamine receptor | P35462 | D3R cells, DiscoveRx beta-arrestin luminescence, antagonist mode; active compounds read low | max response, negative = inhibition, % | actives 2.5% (n = 360,000) | AID 652054; in the data active = max response below about -50%; inconclusive = no clear call, values can overlap the other calls; also: % is scaled to controls: 0 for no effect and ±100 for the full control effect
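Cells plated overnight at 1500 cells/well, then exposed to library compounds with dopamine controls for 90 minutes at 37 degrees C. DiscoveRx reagent added for 30–60 minutes at room temperature; luminescence read, quantitative HTS format.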
D1 agonist – activates the human D1 dopamine receptor; HEK293 T-REx D1 cells, calcium flux, agonist mode; activation, % at 2 µM; actives 1% (n = 360,000); in the data active = activation above about 30%; also: 0% is about no effect
Target sequence (P21728 whole entry, looked up): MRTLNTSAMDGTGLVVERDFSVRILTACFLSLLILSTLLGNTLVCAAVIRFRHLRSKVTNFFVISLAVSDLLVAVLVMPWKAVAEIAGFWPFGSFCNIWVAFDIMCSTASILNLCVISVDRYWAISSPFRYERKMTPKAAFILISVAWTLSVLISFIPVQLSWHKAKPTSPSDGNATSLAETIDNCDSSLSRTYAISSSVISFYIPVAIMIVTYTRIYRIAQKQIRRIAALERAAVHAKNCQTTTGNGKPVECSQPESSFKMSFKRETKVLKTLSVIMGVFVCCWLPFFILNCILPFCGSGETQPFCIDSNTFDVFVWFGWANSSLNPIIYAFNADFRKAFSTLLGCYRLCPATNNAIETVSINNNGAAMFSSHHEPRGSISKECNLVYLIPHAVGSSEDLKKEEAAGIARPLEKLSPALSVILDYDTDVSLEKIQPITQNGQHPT
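Inducible HEK293 T-REx D1 cells, force-coupled to calcium signalling, were plated at 4000 cells/well with tetracycline and held overnight at 30 C. After no-wash calcium dye loading, compound-evoked calcium rise over 180 s flagged agonists.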
D3 ag – D3 dopamine receptor (human) agonism | P35462 | D3R DiscoveRx beta-arrestin cells, luminescence, 90 min | max activation, % | actives 0.58% (n = 410,000); in the data active = max activation above about 30%; also: 0% is about no effect
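Cells at 1500/well, incubated overnight, then treated with pinned compounds (dopamine as control) for 90 min at 37 degrees C. DiscoveRx reagent added for 30 - 60 minutes at room temperature; luminescence read.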
D1 PAM – enhances dopamine response at the human D1 receptor. P21728. actives 0.036% (n = 360,000). HEK293 TREx D1 cells, calcium flux, dopamine EC20 potentiation. potentiation, % at 10 µM; in the data active = potentiation above about 30%; also: 0% is about no effect
D1 antag – blocks dopamine activation of the human D1 receptor | actives 3.2% (n = 360,000) | P21728 | AID 504652 | activity change, negative = inhibition, % at 10 µM | HEK293 TREx D1 cells, calcium flux, dopamine EC80; active compounds read low; in the data active = activity change below about -30%; also: % is scaled to controls: 0 for no effect and ±100 for the full control effect
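Antagonism measured as reduced calcium response to an EC80 dopamine addition following 180 s compound pre-read; cells were inducible HEK293 Trex D1 plated overnight at 30 C, read kinetically at 1 cycle/sec.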
Active calls of the source: *; ? = inconclusive; . = not tested or not shown; ! = not confirmed by another sample. Most compounds without a hit are left out; they make up all but 6% or so of the library.

SMILES	D3 antag	D1 agonist	D3 ag	D1 PAM	D1 antag
COC(=O)CN1C(c2ccc(OC)cc2)=Nc2ccc(Cl)cc2C1c1ccccc1 (centres undefined)	-60*	3	-16	-2	-18
OC(COc1ccccc1)CN1CCN(C(c2ccccc2)c2ccccc2)CC1 (centres undefined)	-95*	4	-27	-13	-6
CSc1ccccc1NC(=O)CN(C)CC(=O)NCC(=O)Nc1ccc(F)cc1	-50*	1	2	-7	-5
O=C(CN1C2=NCCCN2c2ccccc21)c1cccc(Br)c1	?	38*	-9	-8	1
Cc1c(NC(=O)c2ccc(N3CCCC3)c([N+](=O)[O-])c2)cccc1-c1nc2ccccc2s1	-51*	0	-32	0	6
O=C(CSCC(=O)N1CCCCC1)Nc1nc(-c2ccccc2)c(-c2ccccc2)s1	-51*	0	-12	1	24
CSc1nnc(N2C(=O)C(O)=C(C(=O)c3ccco3)C2c2ccc(F)cc2)s1 (centres undefined)	?	128*	-8	4	8
CCOC(=O)N1CCC(NC(=O)CS(=O)Cc2nc(-c3ccc(Cl)cc3)oc2C)CC1 (centres undefined)	12	0	-4	-5	-14
O=C1c2ccccc2S(=O)(=O)c2cc(N3CCOCC3)ccc21	-2	.	-2	.	.
CCCc1nc2ccccc2n2c(-c3cccc(C)c3)c3c(=O)n(C)c(=O)n(C)c3c12	.	5	-11	2	-2
COCCCNS(=O)(=O)c1cc(-c2onc(C)c2C)ccc1OC	.	3	9	-3	8
Cc1onc(-c2ccccc2Cl)c1C(=O)Nc1nnc(-c2cccc([N+](=O)[O-])c2)s1	20	41*	4	15	39
O=C(CCC(=O)N1CCSc2ccccc21)Nc1ccc(F)cc1	?	5	-7	3	-7
CC1(Cc2cccc(C(N)=O)c2)C(=O)Nc2c(Cl)cccc21 (centres undefined)	27	.	7	.	.
O=c1c2oc3ccccc3c2n(Cc2ccccc2F)c(=O)n1Cc1ccccc1	.	3	-1	0	3
Brc1ccc(CN2CCN(Cc3c[nH]c4ccccc34)CC2)cc1	-64*	15	-41	-7	14
Cn1ccnc1SCC(=O)Nc1cccc2ccccc12	-18	2	0	-7	-34*
Cc1ccc(C)c(OCCCNC2CCCC2)c1C	-73*	42*	-15	-4	-35*
COc1cc2c(cc1OC)[C@@H]1O[C@](CCCCN3C(=O)c4ccccc4C3=O)(C2)Oc2cc(C)n(-c3ccccc3)c(=O)c21	.	5	.	-3	-4
Cc1ccc(-c2nc3scc(CCNS(=O)(=O)c4ccc(Oc5ccccc5)cc4)n3n2)cc1	.	24	4	-2	-11
CCOc1cc(CNC2CCCC2)cc(Cl)c1OCc1ccc(F)cc1	-13	102*	-15	42*	-7
CCN(CC)c1ccc(C(=O)N2CCC(c3ccncc3)CC2)cc1	.	-2	-17	-3	-28
CCN1/C(=C/C(C)=C/c2sc3ccccc3[n+]2CC)Sc2ccccc21	-59*!	3	-9	-2	-8
O=C(CC1OC(=O)c2ccccc21)Nc1cc(Cl)ccc1N1CCOCC1 (centres undefined)	1	.	-15	.	.
COc1cc(OC)cc(C(=O)Nc2ccc(S(=O)(=O)N3CCCCC3c3cccnc3)cc2)c1 (centres undefined)	.	1	-35	-2	-10
SMILES	D3 antag	D1 agonist	D3 ag	D1 PAM	D1 antag
CCN1C(c2ccc(F)cc2)=CS/C1=C(\C#N)c1nnc2n1-c1ccccc1SC2	20	0	-3	-10	-35*
Cc1ccc(N(C(=O)CNC(=O)c2ccco2)C(C(=O)NC2CCCC2)c2cccnc2)cc1 (centres undefined)	-23	2	7	-8	32
Oc1c(CN2CCCCC2)cc(Br)c2cccnc12	-74*	2	-29	4	-8
COCCN(C(=O)CCl)C(C(=O)NC1CCCCC1)c1ccccc1C (centres undefined)	?	1	-13	-3	15
OCCN1CCN(c2cc(-c3ccccc3)c3ccccc3n2)CC1	-81*	4	-11	0	-4
Cc1ccc(C)c(NC(=O)CCN2CCCC(C)C2)c1 (centres undefined)	-24	5	-19	-6	-14
COc1cc(/C=C2/NC(=O)NC2=O)ccc1OCC(=O)Nc1ccc(F)cc1	-7	4	2	-10	-71*
Fc1ccc(-c2nc3ccc(Br)cn3c2Cc2ccccc2C(F)(F)F)cc1	-19	.	-2	.	.
Cc1cc(C)c(S(=O)(=O)Oc2ccccc2[N+](=O)[O-])c(C)c1	2	.	-4	.	.
CCOC(CN1CCN(CC(C)C(=O)c2ccccc2)CC1)c1ccccc1 (centres undefined)	.	.	-19	.	.
Cc1cc(N/C(=N/S(=O)(=O)c2cc(F)ccc2F)c2ccccc2)n(-c2ccccc2)n1	1	7	-1	-6	-36*
CCNC(=S)NCCN1CCCCC1	-8	4	-3	-12	-4
N#C/C(=N\Nc1ccc([N+](=O)[O-])cc1)C(=N)N1CCOCC1	1	2	19	2	-7
O=C(Nc1c2c(nc3ccccc13)CCCC2)c1ccccc1F	-11	1	11	-4	-37*
COc1ccc(OCCSc2ccc(S(=O)(=O)N3CCCC3)cn2)cc1	7	22	13	.	0
Cn1c(O)c(/C=C2\C=Nc3ccccc32)sc1=Nc1ccc(C(=O)O)cc1	-13	2	-15	-3	-5
CC1CCCC(NC(=O)C2CCN(S(=O)(=O)N3CCCCCC3)CC2)C1C (centres undefined)	0	1	4	2	-21
Cn1c(=O)c(C(=O)COc2ccc(C#N)cc2)c(N)n(Cc2ccccc2)c1=O	-23	59*	10	0	-18
CCC(C(=O)Nc1ccc(C(C)=O)cc1)n1c(C)c2cnn(-c3ccccc3)c(=O)c2c1C (centres undefined)	.	51*	-21	-2	-4
COc1cc(C(=O)N/N=C(\c2ccccc2)c2ccccn2)cc(OC)c1OC	?	0	-19	-8	-10
C/C(=N\NC(=O)c1cc(C)nc2ccccc12)c1ccncc1	-14	0	-8	-3	-43*
CCOC(=O)C1CCCN(CCC(=O)Nc2cccc(F)c2)C1 (centres undefined)	-29	2	-26	-6	4
O=C(O)/C=C1\NC(=O)c2ccccc21	0	3	-3	0	-2
CCOC(=O)C(=CNc1cccnc1Oc1ccc(C)c2c1CCC2)C(=O)OCC	67	17	37*	2	30
Cn1cc(C=C2C(=O)OC3(CCCCC3)OC2=O)c2ccccc21	11	2	5	-3	-30*

Screening data (PubChem)
